The record followed here is PubChem BioAssay (NCATS).

Results filed as inconclusive are left out. Where a call stands in place of a potency, no number is given. Calls of active or inactive are those of the source. The call rests on the fitted dose curve; in most records, active means well fitted inhibition curve with a large enough effect; inconclusive means small, poorly fitted or top-dose-only effect; inactive means flat fitted curve, though single readings scatter. Where a SMILES comes first, the peptide text is derived from it. [ ]: non-standard residue; d: D form.

A short description of the experiment: P-glycoprotein substrates identified in KB-8-5-11 adenocarcinoma cell line, qHTS therapeutic library screen (AID 1346987). Further: nearly all actives have a fitted effect of over 65% in size. Particulars: KB-8-5-11 (P-gp overexpressing) viability, CellTiter-Glo, 72 h; series mostly up to 44.5 µM. In a few lines:
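KB-8-5-11, a colchicine-selected P-gp-overexpressing KB-3-1 subline, was grown without colchicine for the assay. Cells were seeded at 500 cells/well, dosed in concentration-response and incubated 72 h at 37 degree C, 5% CO2. Viability was read by CellTiter-Glo luminescence.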
For orientation: Quantitative high-throughput screening tests each substance at several concentrations.
For the molecule `C[C@@H]1O[C@@H](O[C@H]2[C@H](OC(=O)[C@]34CCC(C)(C)C[C@H]3C3=CCC5[C@@]6(C)C[C@H](O)[C@H](O[C@@H]7O[C@H](CO[C@@H]8OC[C@H](O)[C@H](O)[C@H]8O)[C@@H](O)[C@H](O)[C@H]7O)C(C)(C)C6CC[C@@]5(C)[C@]3(C)C[C@H]4O)OC[C@@H](O)[C@@H]2O)[C@H](O)[C@H](O[C@@H]2OC[C@](O)(CO)[C@H]2O)[C@H]1O[C@@H]1OC[C@H](O)[C@H](O[C@@H]2OC[C@@H](O)[C@H](O)[C@H]2O)[C@H]1O` (stereo not given in full), the activity change, negative = cytotoxicity was 7.52% [at 9.29 µM] (inactive).

With `O=C(/C=C/c1ccc(O)cc1)OCC1=C[C@@H](O)[C@@H]2C=CO[C@@H](O[C@@H]3O[C@H](CO)[C@@H](O)[C@H](O)[C@H]3O)[C@H]12`, the Potency entry is “inactive”.

For `Cc1cc(C)cc(NC(=O)Cc2ccc(OC(C)(C)C(=O)O)cc2)c1`, the Potency result is “inactive”.

As to `COC(=O)CC1(O)C(=O)Nc2ccccc21` (stereo not given), the Potency entry is “inactive”.

With `COC(=O)C1C(c2ccc(O)cc2)C(C(=O)OC)C1c1ccc(O)cc1` (stereo not given), the Potency entry is “inactive”.

For the molecule `CO[C@@]12CC3[C@@H]([C@@H](O)[C@@H](OC(C)=O)C4[C@](C)(COC(C)=O)CCC[C@]34C)[C@@H](C)C1=CC(=O)O2` (stereo not given in full), the Potency result is “inactive”.

For the molecule `CC(=O)N[C@H](Cc1ccc(O)cc1)C(=O)N[C@H](CCCN=C(N)N)C(=O)N[C@H](Cc1ccccc1)C(N)=O` (Ac-[dY]-[dR]-[dF]-NH2), the Potency result is “inactive”.

With `Cc1ccc(Sc2cncc3sc(C(N)=O)cc23)cc1`, the Potency result is “inactive”.

Turning to `CCC(=O)N[C@@H]1Cc2ccccc2[C@H](c2ccccc2)C1`, the Potency entry is “inactive”.

On to `CC(=O)O[C@@H]1[C@H](O[C@@H]2O[C@H](CO)[C@@H](O)[C@H](O)[C@H]2O)[C@@H](O[C@@H]2O[C@@H](C)[C@H](O)[C@@H](O[C@@H]3O[C@H](CO)[C@@H](O)[C@H](O)[C@H]3O)[C@H]2O)[C@H](OC(=O)C23CCC4(C)C(=CCC5C6(C)CC(O)C(O[C@@H]7O[C@H](C(=O)O)[C@@H](O)[C@H](O)[C@H]7O)C(C)(C(=O)O)C6CCC54C)C2CC(C)(C)CC3O)O[C@@H]1C` (stereo not given in full), for which the outcome is “inactive [at 9.29 µM]”.

Turning to `C[C@@H]1C[C@H](O[C@@H]2O[C@H](CO[C@@H]3OC[C@](O)(CO)[C@H]3O)[C@@H](O)[C@H](O)[C@H]2O)CC(C)(C)[C@H]1/C=C/[C@@H](C)O`, the Potency result was “inactive”.

Regarding `NC1CCC(N[C@@H]2C[C@H]2c2ccccc2)CC1` (stereo not given in full), the Potency entry was “inactive”.

As for `CN1C(=O)c2ccccc2-n2c(nc3ccccc3c2=O)/C1=C/c1ccccc1`, the Potency entry is “inactive”.

Take `Nc1ncnc2c1ncn2[C@H]1CCCO1`: the Potency result was “inactive”.

In the case of `CC(C)c1nc(N(C)S(C)(=O)=O)nc(-c2ccc(F)cc2)c1/C=C/[C@@H](O)C[C@@H](O)CC(=O)O`, the Potency entry is “inactive”.

Turning to `CCC(NC(=O)CC(NC(=O)C(CO)NC(=O)C(CC)NC(=O)c1ccc[nH]1)c1ccccc1)C(=O)O` (stereo not given), the Potency result was “inactive”.

For the molecule `CC(C)CC(=O)n1cc(C(N)=O)c(=O)cc1C(O)c1ccccc1` (stereo not given), the Potency result was “inactive”.

On to `CC1=C2C=C(CO)C(CO)CCC2(C)CCC1=O` (stereo not given), for which the Potency entry was “inactive”.

Take `CO/N=C(/C(=O)N[C@@H]1C(=O)N2C(C(=O)O)=C(CSC(=O)c3ccco3)CS[C@H]12)c1csc(N)n1`: the Potency entry was “inactive”.

Turning to `CC(C)CC(=O)O[C@@H]1OC=C(CO[C@@H]2O[C@H](CO[C@@H]3O[C@H](CO)[C@@H](O)[C@H](O)[C@H]3O)[C@@H](O)[C@H](O)[C@H]2O)[C@H]2C[C@H](O)[C@@H](CO)[C@@H]12`, the Potency entry was “inactive”.

For the molecule `O=C(O)CCc1cccc(O[C@@H]2O[C@H](CO)[C@@H](O)[C@H](O)[C@H]2O)c1O`, the Potency result is “inactive”.

For `CC(=O)NC(C(=O)OC1CCC(C)(C)C2CC=C3C(=O)OCC3(O)C12C)C(C)C` (stereo not given), the Potency entry was “inactive”.

Regarding `COc1ccc2c(c1)O[C@H](O[C@@H]1O[C@H](CO)[C@@H](O)[C@H](O)[C@H]1O)C(=O)N2`, the Potency entry is “inactive”.

For the molecule `CC(=O)O[C@H]1C[C@@H]2[C@]3(CC[C@]4(C)[C@@H](C5(C)CCC(C(C)(C)O)O5)[C@@H](O)C[C@@]24C)C[C@@]32CC[C@H](O[C@@H]3OC[C@@H](O)[C@H](O)[C@H]3O)C(C)(C)[C@H]12` (stereo not given in full), the Potency entry was “inactive”.

As for `COC1C2=C(COC2=O)C2(C)CCCC(C)(CO)C2C1OC(=O)c1ccccc1` (stereo not given), the Potency entry is “inactive”.

Regarding `CC(=O)NCCCCn1c2c(c3ccccc31)C(=O)NCC2`, the Potency entry was “inactive”.

For the molecule `CC(C)C1=CCC(C)(O)C(OC2OC(CO)C(O)C(O)C2O)C1` (stereo not given), the Potency entry is “inactive”.

Turning to `CC(C)=CCC[C@](C)(O[C@@H]1O[C@H](CO[C@@H]2OC[C@@H](O)[C@H](O)[C@H]2O)[C@@H](O)[C@H](O)[C@H]1O)[C@H]1CC[C@]2(C)[C@@H]1[C@H](O)C[C@@H]1[C@@]3(C)CC[C@H](O[C@@H]4O[C@H](CO)[C@@H](O)[C@H](O)[C@H]4O[C@@H]4O[C@H](CO)[C@@H](O)[C@H](O)[C@H]4O)C(C)(C)[C@@H]3CC[C@]12C`, the Potency result is “inactive”.

As for `CC1CC(=O)C2=C(O1)OC1(C)CCC3C(C)(C)C=CC(=O)C3(C)C1C2` (stereo not given), the Potency result is “inactive”.

As to `CC1(C)CC[C@]2(C(=O)O)CC[C@]3(C)C(=CCC4[C@@]5(C)CC[C@H](O[C@@H]6O[C@H](C(=O)O)[C@@H](O)[C@H](O)[C@H]6O)C(C)(CO)C5CC[C@]43C)C2C1` (stereo not given in full), the Potency entry is “inactive”.

Turning to `CC(C)(O)/C=C1/C(=O)C(C)(C)C(=O)C(C)(C)C1(O)O[C@@H]1O[C@H](COC(=O)c2cc(O)c(O)c(O)c2)[C@@H](O)[C@H](O)[C@H]1O` (stereo not given in full), the Potency entry is “inactive”.

As to `O=C(O)c1cc(O[C@@H]2O[C@H](CO[C@@H]3OC[C@@H](O)[C@H](O)[C@H]3O)[C@@H](O)[C@H](O)[C@H]2O)c2ccccc2c1O`, the Potency result was “inactive”.

Regarding `O=C(O)c1ccc(CCCc2ccc(OCCc3ccc(F)cc3)cc2)o1`, the Potency result is “inactive”.

As for `CC(=O)[C@@H]1CC[C@]2(C(=O)O)CC[C@]3(C)C(CCC4[C@@]5(C)CC[C@H](O)C(C)(C)C5CC[C@]43C)C12` (stereo not given in full), the Potency entry was “inactive”.

As for `COC(=O)C1(Cc2ccc(O)cc2)OC(=O)C(OC)=C1c1ccc(O)cc1` (stereo not given), the Potency result is “inactive”.

As to `O=C(/C=C/c1c(C(=O)O)[nH]c2cc(Cl)cc(Cl)c12)Nc1ccccc1`, the Potency entry is “inactive”.

Consider `C[C@H]1C[C@H]2[C@@H]3CCC4=CC(=O)C=C[C@]4(C)[C@@]3(F)[C@@H](O)C[C@]2(C)[C@@]1(O)C(=O)COP(=O)(O)O`, for which the Potency entry is “inactive”.

For `CC(C)(O)C1CC=C(C(=O)OCC2OC(Oc3c(O)cc(C(=O)O)cc3O)C(O)C(O)C2O)CC1` (stereo not given), the Potency result is “inactive”.

Take `COc1cc(COC2OC(CO)C(O)C(O)C2O)cc(OC)c1O` (stereo not given): the Potency result is “inactive”.

For `CNC(=O)O[C@H]1COc2ccc(N3CCN(C4COC4)CC3)cc2[C@@H]1NC(=O)c1ccc(F)cc1`, the Potency result is “inactive”.
